Test results taken from PubChem BioAssay (Tox21).
Several values for one entry are separate records, joined by “and”; a condition that tells them apart may be missing. Equal values may be shown once. Results filed as inconclusive are left out. Entries that show only a call come without a potency. More than one record can exist for a structure, and the calls need not agree. Activity calls are given as the source filed them. Unless noted, calls come from the whole dose curve.

Key:
[1] = Nuclear factor erythroid 2-related factor 2/antioxidant responsive element (Nrf2/ARE) small molecule agonists: qHTS cell viability counter screen in human keratinocytes (AID 1919968; active = well fitted curve in the direction sought with a large enough effect in the repeat runs; an effect the other way counts as inactive or inconclusive; note: nearly all actives have a fitted effect of over 55% in size)
How it was run: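 In human HaCaT keratinocytes stably expressing an ARE-driven luciferase, compound exposure lasted 23 h at 37 C under 5% CO2. Viable cells are quantified with a protease-based fluorogenic reagent (CellTiter-Fluor) read 1 h after addition.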

[2] = biological target: Gonadotropin-releasing hormone receptor (Homo sapiens) (UniProt P30968); experiment: Human gonadotropin-releasing hormone receptor (GnRHR) small molecule agonists, calcium flux assay in GnRHR-HEK293 cells (AID 1920063); note: nearly all actives have a fitted effect of over 35% in size
How it was run: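 Intracellular calcium rise is the read-out: engineered human GnRHR HEK293 cells, dye-loaded, are exposed to DMSO-dissolved compounds and fluorescence at Ex/Em 480/540 is tracked for 3 min.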

[3] = biological target: KiSS-1 receptor (Homo sapiens) (UniProt Q969F8); experiment: Human kisspeptin (KISS1R) small molecule agonists, calcium flux assay in KISS1R-HEK293 cells (AID 1920064; active = well fitted curve in the direction sought with a large enough effect in the repeat runs; an effect the other way counts as inactive or inconclusive)
How it was run: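 Concentration-response testing used 15 concentrations in triplicate on human KISS1R-expressing HEK293 cells. Calcium-dependent fluorescence (Ex/Em 480/540) was followed kinetically for 3 min after compound transfer.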

[4] = G protein-coupled receptor (GPCR) small molecule agonists, calcium flux assay: HEK293 wild type cell line counter screen (AID 1920065)
How it was run: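 Fluorescence intensity signals activation. After overnight (18 h) culture and a 1 h calcium dye load at 37 C, compounds are added by pin tool and the plate read at 480/540 nm for 3 min in 1 s steps.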

[5] = p53 small molecule agonists, cell-based qHTS assay with human liver microsomes: qHTS cell viability counter screen (AID 1963579); note: nearly all actives have a fitted effect of over 45% in size
How it was run: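 Seed p53RE-bla cells at 4,000 per well; incubate 5 h at 37 C; add compound, human liver microsomes and NADPH; incubate 16 h at 37 C; add CellTiter-Glo; after 30 min at room temperature, read luminescence.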

[6] = p53 small molecule agonists, cell-based qHTS assay with rat liver microsomes: qHTS cell viability counter screen (AID 1963580); note: nearly all actives have a fitted effect of over 45% in size
How it was run: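 Cytotoxicity counter screen: intracellular ATP read by CellTiter-Glo luminescence in the p53 reporter wells. HCT-116 p53RE-bla cells were treated for 16 h at 37 C alongside rat liver microsomes and NADPH, each 0.5 mg/mL final.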

[7] = p53 small molecule agonists, cell-based qHTS assay: qHTS cell viability counter screen (AID 1963581); note: nearly all actives have a fitted effect of over 45% in size
How it was run: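 Luminescence from CellTiter-Glo, reflecting ATP content, serves as the cytotoxicity measure; it is taken after the 2 h reporter substrate step in HCT-116 p53RE-bla cells dosed for 16 h at 37 C.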

[8] = p53 small molecule agonists, cell-based qHTS assay (AID 1963582; active = well fitted activation curve with a large enough effect in the signal ratio in the repeat runs, not every such curve was filed as active; the % refers to the signal ratio)
How it was run: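 After plating, p53RE-bla cells sat 5 h in the incubator; compounds or DMSO vehicle were pinned in; a 16 h incubation at 37 C followed; FRET substrate was added and, 2 h later at RT, fluorescence was measured.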

[9] = biological target: 5-hydroxytryptamine receptor 2A (Homo sapiens) (UniProt P28223); experiment: 5-hydroxytryptamine receptor 2A (HTR2A) small molecule antagonists, cell-based qHTS assay (AID 1963586); note: nearly all actives have a fitted effect of over 45% in size
How it was run: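 CHO cells stably expressing human HTR2A were plated for 18 h at 37 C, then loaded with calcium dye for 1 h. Compounds were preincubated 5 min at room temperature before DOI (4 nM solution) was added. Kinetic fluorescence was read for 3 min.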

[10] = biological target: 5-hydroxytryptamine receptor 2A (Homo sapiens) (UniProt P28223); experiment: 5-hydroxytryptamine receptor 2A (HTR2A) small molecule agonists, cell-based qHTS assay (AID 1963587); note: nearly all actives have a fitted effect of over 30% in size; note: potency is the fitted concentration of half-maximal effect
How it was run: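 Kinetic calcium-flux fluorescence (2 min, 1 sec intervals) after compound addition in agonist mode. HTR2A-CHO cells were cultured 18 h, then dye-loaded 1 h at 37 C.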

[11] = biological target: Muscarinic acetylcholine receptor M1 (Homo sapiens) (UniProt P11229); experiment: Cholinergic receptor muscarinic 1 (CHRM1) small molecule antagonists, cell-based qHTS assay (AID 1963588); note: nearly all actives have a fitted effect of over 40% in size
How it was run: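 Compounds were tested at 15 concentrations in three independent runs. Dye-loaded CHRM1-CHO cells were exposed 5 min at room temperature before stimulation by acetylcholine added at 50nM. Intracellular calcium was read kinetically on FDSS for 3 min.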

[12] = biological target: Muscarinic acetylcholine receptor M1 (Homo sapiens) (UniProt P11229); experiment: Cholinergic receptor muscarinic 1 (CHRM1) small molecule agonists, cell-based qHTS assay (AID 1963589); note: nearly all actives have a fitted effect of over 35% in size
How it was run: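 Fluorescent calcium dye reports M1 activation in stably transfected CHO cells. Compounds, 15 concentrations, added after 1 h dye loading at 37 C; kinetic reading at 1 sec intervals.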

[13] = cAMP Responsive Elements (CRE) small molecule agonists, cell-based qHTS assay (AID 1963590)
How it was run: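 Compound exposure lasted 3 h at 37 C/5% CO2 in CRE-bla HEK 293T cells grown in assay medium with 10% dialyzed FBS and 25 mM HEPES. Reporter signal came from LiveBLAzer B/G FRET substrate, 2 h, room temperature.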

[14] = cAMP Responsive Elements (CRE) small molecule antagonists, cell-based qHTS assay (AID 1963591; active = well fitted inhibition curve with a large enough effect in the signal ratio in the repeat runs, not every such curve was filed as active; the % refers to the signal ratio)
How it was run: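 Stimulation used NKH477 at a final 0.25 uM for 3 h in compound-treated CRE-bla HEK293T cells, seeded 18 h beforehand. Reporter activity was measured with LiveBLAzer B/G FRET substrate after 2 h at room temperature.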

[15] = biological target: Beta-2 adrenergic receptor (Homo sapiens) (UniProt P07550); experiment: Adrenergic beta2 receptor (ADRB2) small molecule antagonists, cell-based qHTS assay (AID 1963592); note: series mostly up to about 92 µM; nearly all actives have a fitted effect of over 50% in size
How it was run: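 Assay format: CHO-ADRB2 cells, 18-20hr seeding at 37C/5% CO2, then compound plus 1nM isoproterenol agonist mix for 0.5hr RT. Homogeneous time-resolved fluorescence cAMP detection after 1hr, expressed as 665/615 nm ratio.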

[16] = biological target: Beta-2 adrenergic receptor (Homo sapiens) (UniProt P07550); experiment: Adrenergic beta2 receptor (ADRB2) small molecule agonists, cell-based qHTS assay (AID 1963593);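 note: CHO cells stably overexpressing human ADRB2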
How it was run: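 CHO cells stably over-expressing ADRB2 were plated overnight at 37C, then dosed with compounds plus a stimulation mix containing 100uM IBMX and 25uM Ro-20-1724 for 0.5hr at room temperature. cAMP was measured by HTRF competition, 1hr.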

[17] = biological target: D(2) dopamine receptor (Homo sapiens) (UniProt P14416); experiment: Dopamine D2 receptor (DRD2) small molecule agonists, cell-based qHTS assay (AID 1963594); note: nearly all actives have a fitted effect of over 35% in size
How it was run: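 cAMP accumulation in DRD2-HEK293 cells measured by HTRF after 1 h detection; compounds added 10 min before NKH477 (200nM […]) forskolin-analogue stimulation, 30 min at room temperature, with Ro20-1724 present at 0.1 mM final.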

[18] = biological target: D(2) dopamine receptor (Homo sapiens) (UniProt P14416); experiment: Dopamine D2 receptor (DRD2) small molecule antagonists, cell-based qHTS assay (AID 1963595; active = well fitted inhibition curve with a large enough effect in the signal ratio in the repeat runs, with a control signal flat; the % refers to the signal ratio)
How it was run: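 HEK293 cells stably expressing DRD2 were preincubated with 0.1 mM Ro20-1724, then with compound for 10 min at room temperature. Cells were stimulated with 200 nM NKH477 plus 12 nM quinpirole for 30 min, and cAMP was read by HTRF.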

[19] = p53 small molecule agonists, cell-based qHTS assay with human liver microsomes (AID 1963577)
How it was run: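 Cells carrying a p53-responsive bla reporter were rested 5 h (37 C, 5% CO2) before compound transfer. Human liver microsomes plus NADPH, 0.5 mg/mL final apiece, supplied metabolism during the 16 h 37 C exposure.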

[20] = p53 small molecule agonists, cell-based qHTS assay with rat liver microsomes (AID 1963578)
How it was run: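 Fluorescence from a beta-lactamase reporter under a p53 response element was measured after cells had been incubated 16 h at 37 C with test compound and rat liver microsomes plus NADPH (0.5 mg/mL final each).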

Chain of Gonadotropin-releasing hormone receptor (Homo sapiens) (P30968 whole entry, looked up): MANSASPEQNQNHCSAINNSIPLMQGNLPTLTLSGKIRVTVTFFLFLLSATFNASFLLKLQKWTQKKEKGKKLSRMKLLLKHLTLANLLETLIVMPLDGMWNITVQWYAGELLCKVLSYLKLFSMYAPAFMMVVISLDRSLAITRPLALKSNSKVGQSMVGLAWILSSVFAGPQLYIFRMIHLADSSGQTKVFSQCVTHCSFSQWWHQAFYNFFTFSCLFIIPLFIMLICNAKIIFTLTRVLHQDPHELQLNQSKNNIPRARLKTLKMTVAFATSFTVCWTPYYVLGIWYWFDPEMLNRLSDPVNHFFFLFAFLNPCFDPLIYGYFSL
Chain of Beta-2 adrenergic receptor (Homo sapiens) (P07550 whole entry, looked up): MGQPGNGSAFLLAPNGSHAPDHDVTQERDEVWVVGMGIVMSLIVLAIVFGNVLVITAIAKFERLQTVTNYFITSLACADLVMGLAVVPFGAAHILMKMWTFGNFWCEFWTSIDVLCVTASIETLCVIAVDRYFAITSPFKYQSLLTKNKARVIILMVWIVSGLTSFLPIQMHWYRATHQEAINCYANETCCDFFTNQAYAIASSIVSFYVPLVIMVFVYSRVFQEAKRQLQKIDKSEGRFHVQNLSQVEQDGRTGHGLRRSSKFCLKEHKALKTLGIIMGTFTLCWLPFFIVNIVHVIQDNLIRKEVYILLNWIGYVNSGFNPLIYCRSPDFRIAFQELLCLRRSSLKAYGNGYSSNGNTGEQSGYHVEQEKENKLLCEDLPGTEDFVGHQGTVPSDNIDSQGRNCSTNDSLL
Chain of KiSS-1 receptor (Homo sapiens) (Q969F8 whole entry, looked up): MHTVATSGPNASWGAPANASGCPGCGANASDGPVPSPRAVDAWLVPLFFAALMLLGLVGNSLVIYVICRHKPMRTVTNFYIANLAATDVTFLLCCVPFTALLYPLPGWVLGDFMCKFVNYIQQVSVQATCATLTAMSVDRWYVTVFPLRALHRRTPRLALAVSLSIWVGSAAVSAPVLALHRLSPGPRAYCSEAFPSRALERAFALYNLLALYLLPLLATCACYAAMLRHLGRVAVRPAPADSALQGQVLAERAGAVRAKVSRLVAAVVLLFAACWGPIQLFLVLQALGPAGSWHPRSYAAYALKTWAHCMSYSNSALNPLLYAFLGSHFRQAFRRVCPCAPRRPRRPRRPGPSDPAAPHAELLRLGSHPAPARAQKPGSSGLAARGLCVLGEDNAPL
Chain of Muscarinic acetylcholine receptor M1 (Homo sapiens) (P11229 whole entry, looked up): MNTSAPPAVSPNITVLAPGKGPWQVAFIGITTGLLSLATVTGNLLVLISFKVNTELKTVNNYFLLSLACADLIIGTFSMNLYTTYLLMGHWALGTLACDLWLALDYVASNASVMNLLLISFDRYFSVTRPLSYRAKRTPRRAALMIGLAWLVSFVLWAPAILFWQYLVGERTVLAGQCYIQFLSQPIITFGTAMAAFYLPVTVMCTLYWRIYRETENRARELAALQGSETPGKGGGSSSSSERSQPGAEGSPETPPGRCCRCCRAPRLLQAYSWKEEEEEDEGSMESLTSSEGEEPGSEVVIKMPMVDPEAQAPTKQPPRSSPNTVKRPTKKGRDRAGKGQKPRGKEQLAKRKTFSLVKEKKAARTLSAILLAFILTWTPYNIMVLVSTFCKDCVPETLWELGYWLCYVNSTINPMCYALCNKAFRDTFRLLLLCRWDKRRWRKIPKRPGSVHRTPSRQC
Chain of D(2) dopamine receptor (Homo sapiens) (P14416 whole entry, looked up): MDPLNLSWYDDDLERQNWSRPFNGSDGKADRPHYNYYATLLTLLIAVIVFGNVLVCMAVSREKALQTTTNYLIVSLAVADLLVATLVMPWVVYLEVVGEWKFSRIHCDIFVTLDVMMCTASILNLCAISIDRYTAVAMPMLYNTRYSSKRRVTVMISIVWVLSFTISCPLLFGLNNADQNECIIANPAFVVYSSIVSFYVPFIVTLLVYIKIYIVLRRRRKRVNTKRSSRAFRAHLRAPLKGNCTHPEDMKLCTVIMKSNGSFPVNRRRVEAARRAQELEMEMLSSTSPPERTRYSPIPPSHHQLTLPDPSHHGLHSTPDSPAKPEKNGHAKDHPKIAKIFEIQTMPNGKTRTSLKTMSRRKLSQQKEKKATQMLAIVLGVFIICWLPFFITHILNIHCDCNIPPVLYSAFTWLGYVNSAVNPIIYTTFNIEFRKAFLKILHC
Chain of 5-hydroxytryptamine receptor 2A (Homo sapiens) (P28223 whole entry, looked up): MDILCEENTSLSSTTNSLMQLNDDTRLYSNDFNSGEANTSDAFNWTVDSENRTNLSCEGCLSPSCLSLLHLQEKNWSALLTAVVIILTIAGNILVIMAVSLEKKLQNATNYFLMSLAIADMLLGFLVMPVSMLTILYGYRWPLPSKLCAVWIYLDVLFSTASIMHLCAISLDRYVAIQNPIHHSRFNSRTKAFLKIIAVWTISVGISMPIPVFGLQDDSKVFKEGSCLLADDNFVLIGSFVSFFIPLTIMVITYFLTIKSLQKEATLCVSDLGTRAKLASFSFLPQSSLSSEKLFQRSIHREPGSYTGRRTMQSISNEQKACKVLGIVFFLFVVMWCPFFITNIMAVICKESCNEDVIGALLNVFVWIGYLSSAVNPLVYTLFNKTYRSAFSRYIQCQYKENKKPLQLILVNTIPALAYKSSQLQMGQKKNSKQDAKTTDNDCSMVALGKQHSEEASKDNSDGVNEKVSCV

Row | SMILES | Potency [1] | Potency [2] | Potency [3] | Potency [4] | Potency [5] | Potency [6] | Potency [7] | Potency [8] | Potency [9] | Potency [10] | Potency [11] | Potency [12] | Potency [13] | Potency [14] | Potency [15] | Potency [16] | Potency [17] | Potency [18] | Potency [19] | Potency [20]
1 | CNC(=O)O/N=C/C(C)(C)SC | inactive | inactive | inactive | inactive | inactive | inactive | inactive | inactive | inactive | inactive | inactive | inactive | inactive | inactive | inactive | inactive | inactive | – | – | –
2 | [CH3][Sn]([CH3])([Cl])[Cl] | inactive | inactive | inactive | inactive | inactive | inactive | inactive | – | – | inactive | inactive | inactive | inactive | inactive | inactive | – | inactive | inactive | – | –
3 | COC(=O)[C@@H](N)CCCN/C(N)=N/[N+](=O)[O-] | inactive | – | inactive | inactive | inactive | inactive | inactive | inactive | inactive | inactive | inactive | inactive | inactive | inactive | inactive | – | inactive | inactive | inactive | inactive
4 | O=[N+]([O-])O | inactive | inactive | inactive | inactive | inactive | inactive | inactive | – | – | inactive | inactive | inactive | inactive | inactive | inactive | inactive | inactive | inactive | – | –
5 | CCCCCCCCCCCCOS(=O)(=O)O | inactive | inactive | – | inactive | inactive | inactive | inactive | – | inactive | inactive and 55 µM (active) and 49 µM (active) | inactive | inactive | – | inactive | inactive | inactive | inactive | inactive | – | –
6 | c1ccc(-c2cccc(-c3ccccc3)c2)cc1 | inactive | inactive | inactive | inactive | inactive | inactive | – | inactive | inactive | inactive | inactive | inactive | inactive | – | inactive | inactive | inactive | inactive | – | inactive
7 | CCC1(c2ccc(N)cc2)CCC(=O)NC1=O (stereo unspecified) | inactive | inactive | inactive | inactive | inactive | inactive | inactive | – | – | – | – | – | inactive | inactive | inactive | inactive | inactive | inactive | – | –
